Assay [1] deals with T1, Dual specificity mitogen-activated protein kinase kinase 6 (Homo sapiens) (UniProt P52564).
T1 sequence (whole entry): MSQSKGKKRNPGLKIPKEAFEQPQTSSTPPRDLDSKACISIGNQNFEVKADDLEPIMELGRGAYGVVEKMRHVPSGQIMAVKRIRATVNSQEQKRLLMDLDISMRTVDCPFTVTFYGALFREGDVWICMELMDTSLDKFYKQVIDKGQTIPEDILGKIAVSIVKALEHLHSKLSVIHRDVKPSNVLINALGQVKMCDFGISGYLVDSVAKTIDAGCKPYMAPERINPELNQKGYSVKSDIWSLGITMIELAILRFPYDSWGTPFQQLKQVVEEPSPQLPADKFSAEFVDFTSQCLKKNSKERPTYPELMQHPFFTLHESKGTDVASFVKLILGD
The settings on record: at 1 µM.

Assay [2] deals with T1, Dual specificity mitogen-activated protein kinase kinase 6 (Homo sapiens). As to conditions: at 10 µM.
The target in assay [3] is T2, Dual specificity mitogen-activated protein kinase kinase 7 (Homo sapiens) (UniProt O14733).
T2 sequence (whole entry): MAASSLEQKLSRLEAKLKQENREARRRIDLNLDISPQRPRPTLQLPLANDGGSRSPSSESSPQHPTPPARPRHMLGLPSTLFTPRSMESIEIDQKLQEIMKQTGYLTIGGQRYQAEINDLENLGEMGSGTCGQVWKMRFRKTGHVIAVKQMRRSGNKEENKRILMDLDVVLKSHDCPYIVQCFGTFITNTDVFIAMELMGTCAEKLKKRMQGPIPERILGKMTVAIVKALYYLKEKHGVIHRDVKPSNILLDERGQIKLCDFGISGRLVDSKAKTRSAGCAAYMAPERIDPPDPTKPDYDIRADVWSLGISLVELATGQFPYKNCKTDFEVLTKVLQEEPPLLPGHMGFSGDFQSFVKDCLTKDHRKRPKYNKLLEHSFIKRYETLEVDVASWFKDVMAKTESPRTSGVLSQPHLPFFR
The settings on record: at 1 µM.

The target of assay [4] is T2, Dual specificity mitogen-activated protein kinase kinase 7 (Homo sapiens). The settings on record: at 10 µM.
Assay [5] deals with Myosin light chain kinase, smooth muscle (Homo sapiens) (UniProt Q15746). The settings on record: at 1 µM.
Sequence of Myosin light chain kinase, smooth muscle (Homo sapiens) (Q15746 whole entry): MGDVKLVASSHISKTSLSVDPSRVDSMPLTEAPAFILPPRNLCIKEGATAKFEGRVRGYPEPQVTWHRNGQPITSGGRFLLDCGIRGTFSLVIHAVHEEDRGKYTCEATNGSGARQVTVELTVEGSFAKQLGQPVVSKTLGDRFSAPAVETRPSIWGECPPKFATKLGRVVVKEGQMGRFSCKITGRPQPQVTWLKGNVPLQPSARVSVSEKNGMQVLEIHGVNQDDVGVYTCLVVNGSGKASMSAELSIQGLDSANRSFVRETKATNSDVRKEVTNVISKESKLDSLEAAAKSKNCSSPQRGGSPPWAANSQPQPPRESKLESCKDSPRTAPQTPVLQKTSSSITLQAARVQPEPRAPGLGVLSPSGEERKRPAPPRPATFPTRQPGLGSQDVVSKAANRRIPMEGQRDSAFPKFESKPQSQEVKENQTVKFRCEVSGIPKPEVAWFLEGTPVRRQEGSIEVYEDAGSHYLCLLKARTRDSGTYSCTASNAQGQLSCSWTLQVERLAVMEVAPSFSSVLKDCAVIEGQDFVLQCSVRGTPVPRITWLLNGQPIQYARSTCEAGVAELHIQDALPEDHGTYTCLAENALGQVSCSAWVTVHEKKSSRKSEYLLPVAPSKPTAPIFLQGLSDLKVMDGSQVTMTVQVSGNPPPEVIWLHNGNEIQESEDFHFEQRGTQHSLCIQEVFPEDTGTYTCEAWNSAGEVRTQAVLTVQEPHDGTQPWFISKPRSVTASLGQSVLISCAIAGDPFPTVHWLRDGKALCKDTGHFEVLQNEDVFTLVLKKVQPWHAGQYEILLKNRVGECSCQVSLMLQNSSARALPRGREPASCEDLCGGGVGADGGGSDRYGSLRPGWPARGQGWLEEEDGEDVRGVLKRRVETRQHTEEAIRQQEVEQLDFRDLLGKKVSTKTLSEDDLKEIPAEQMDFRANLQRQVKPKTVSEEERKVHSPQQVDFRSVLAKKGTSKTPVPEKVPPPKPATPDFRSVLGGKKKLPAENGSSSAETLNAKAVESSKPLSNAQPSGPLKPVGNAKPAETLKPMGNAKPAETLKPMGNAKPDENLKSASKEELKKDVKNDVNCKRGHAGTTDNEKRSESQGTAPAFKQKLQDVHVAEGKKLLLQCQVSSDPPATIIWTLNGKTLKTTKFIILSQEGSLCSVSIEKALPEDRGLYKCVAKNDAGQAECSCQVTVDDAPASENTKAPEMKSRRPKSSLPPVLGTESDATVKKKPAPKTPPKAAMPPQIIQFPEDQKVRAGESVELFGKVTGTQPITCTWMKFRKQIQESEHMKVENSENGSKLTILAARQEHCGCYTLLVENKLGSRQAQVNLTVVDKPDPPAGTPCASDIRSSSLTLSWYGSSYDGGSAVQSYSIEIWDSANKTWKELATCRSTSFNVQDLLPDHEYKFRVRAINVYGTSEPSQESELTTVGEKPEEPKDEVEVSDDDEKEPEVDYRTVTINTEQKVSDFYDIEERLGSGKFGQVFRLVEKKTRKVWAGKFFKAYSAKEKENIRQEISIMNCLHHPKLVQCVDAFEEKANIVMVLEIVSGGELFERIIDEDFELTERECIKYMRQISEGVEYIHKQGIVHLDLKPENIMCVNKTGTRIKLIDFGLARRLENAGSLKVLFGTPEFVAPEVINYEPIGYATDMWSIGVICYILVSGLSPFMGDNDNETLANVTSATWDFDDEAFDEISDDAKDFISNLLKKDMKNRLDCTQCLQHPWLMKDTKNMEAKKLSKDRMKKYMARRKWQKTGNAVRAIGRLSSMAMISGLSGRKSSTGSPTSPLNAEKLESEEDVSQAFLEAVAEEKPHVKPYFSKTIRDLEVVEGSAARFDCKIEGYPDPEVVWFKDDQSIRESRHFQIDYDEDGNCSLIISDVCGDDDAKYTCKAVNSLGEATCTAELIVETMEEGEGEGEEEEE
For assay [6] the target is unchanged. As to conditions: at 10 µM.
Assay [7] deals with Mitogen-activated protein kinase kinase kinase 9 (Homo sapiens) (UniProt P80192). The settings on record: at 1 µM.
Sequence of Mitogen-activated protein kinase kinase kinase 9 (Homo sapiens) (P80192 whole entry, looked up): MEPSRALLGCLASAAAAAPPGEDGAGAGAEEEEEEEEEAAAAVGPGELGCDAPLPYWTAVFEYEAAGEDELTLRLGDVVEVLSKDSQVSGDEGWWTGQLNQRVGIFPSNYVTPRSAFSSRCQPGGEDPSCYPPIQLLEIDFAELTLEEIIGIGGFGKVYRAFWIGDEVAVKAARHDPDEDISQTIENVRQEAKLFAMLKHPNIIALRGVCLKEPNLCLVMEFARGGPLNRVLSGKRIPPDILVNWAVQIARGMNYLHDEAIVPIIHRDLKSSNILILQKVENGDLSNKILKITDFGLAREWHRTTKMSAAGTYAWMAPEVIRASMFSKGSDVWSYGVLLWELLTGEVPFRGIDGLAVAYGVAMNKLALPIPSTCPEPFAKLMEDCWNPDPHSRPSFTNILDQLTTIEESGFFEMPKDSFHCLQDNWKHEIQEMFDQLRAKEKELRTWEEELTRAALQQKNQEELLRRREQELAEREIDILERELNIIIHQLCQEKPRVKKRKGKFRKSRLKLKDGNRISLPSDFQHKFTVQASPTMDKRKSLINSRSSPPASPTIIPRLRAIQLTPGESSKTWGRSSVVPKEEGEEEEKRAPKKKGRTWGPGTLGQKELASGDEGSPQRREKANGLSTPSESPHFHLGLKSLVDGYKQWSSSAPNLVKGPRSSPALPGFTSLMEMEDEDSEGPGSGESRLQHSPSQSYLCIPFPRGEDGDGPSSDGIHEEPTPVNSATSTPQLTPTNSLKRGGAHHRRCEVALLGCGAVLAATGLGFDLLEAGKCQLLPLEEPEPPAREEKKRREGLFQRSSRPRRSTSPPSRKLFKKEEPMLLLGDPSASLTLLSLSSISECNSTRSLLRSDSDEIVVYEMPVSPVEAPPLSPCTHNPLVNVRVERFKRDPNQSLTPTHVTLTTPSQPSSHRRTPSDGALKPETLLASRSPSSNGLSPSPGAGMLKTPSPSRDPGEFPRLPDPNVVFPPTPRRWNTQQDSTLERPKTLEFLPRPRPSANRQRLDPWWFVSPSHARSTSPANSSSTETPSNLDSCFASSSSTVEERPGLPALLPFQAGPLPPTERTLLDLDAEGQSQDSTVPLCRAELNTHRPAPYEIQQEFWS
Assay [8] shares this target. As to conditions: at 10 µM.
Assay [9] concerns the target Serine/threonine-protein kinase MRCK alpha (Homo sapiens) (UniProt Q5VT25). The settings on record: at 1 µM.
The target is the same in assay [10]. As to conditions: at 10 µM.
The target of assay [11] is Serine/threonine-protein kinase MRCK beta (Homo sapiens) (UniProt Q9Y5S2). As to conditions: at 1 µM.
Assay [12] shares this target. The settings on record: at 10 µM.
The target of assay [13] is Ribosomal protein S6 kinase alpha-5 (Homo sapiens) (UniProt O75582). As to conditions: at 1 µM.
The target is the same in assay [14]. The settings on record: at 10 µM.
Assay [15] deals with Ribosomal protein S6 kinase alpha-4 (Homo sapiens) (UniProt O75676). As to conditions: at 1 µM.
Assay [16] shares this target. As to conditions: at 10 µM.
Assay [17] deals with SRSF protein kinase 3 (Homo sapiens) (UniProt Q9UPE1). As to conditions: at 1 µM.
The target is the same in assay [18]. The settings on record: at 10 µM.
In assay [19] the target is T3, Serine/threonine-protein kinase 4 (Homo sapiens) (UniProt Q13043).
T3 sequence (whole entry): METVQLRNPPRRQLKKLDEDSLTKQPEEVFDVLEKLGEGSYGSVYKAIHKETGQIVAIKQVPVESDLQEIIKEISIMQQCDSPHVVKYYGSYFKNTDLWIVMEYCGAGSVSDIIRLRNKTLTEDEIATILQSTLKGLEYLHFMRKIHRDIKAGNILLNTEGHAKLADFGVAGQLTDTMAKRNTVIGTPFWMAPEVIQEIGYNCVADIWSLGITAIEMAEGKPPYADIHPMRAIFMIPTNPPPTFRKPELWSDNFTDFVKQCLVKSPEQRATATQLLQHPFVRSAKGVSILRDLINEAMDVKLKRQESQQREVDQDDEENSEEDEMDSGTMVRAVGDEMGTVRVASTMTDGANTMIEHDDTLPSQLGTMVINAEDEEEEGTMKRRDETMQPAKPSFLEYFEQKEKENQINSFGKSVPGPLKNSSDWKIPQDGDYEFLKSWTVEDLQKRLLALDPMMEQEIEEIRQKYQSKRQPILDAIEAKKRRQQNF
The settings on record: at 1 µM.

The target in assay [20] is T3, Serine/threonine-protein kinase 4 (Homo sapiens). The settings on record: at 10 µM.

Among the data in ChEMBL document CHEMBL2218924, “A broad activity screen in support of a chemogenomic map for kinase signalling research and drug discovery” (Biochem J, 2013) are residual activity values, retold here.

Sequence of Serine/threonine-protein kinase MRCK alpha (Homo sapiens) (Q5VT25 whole entry): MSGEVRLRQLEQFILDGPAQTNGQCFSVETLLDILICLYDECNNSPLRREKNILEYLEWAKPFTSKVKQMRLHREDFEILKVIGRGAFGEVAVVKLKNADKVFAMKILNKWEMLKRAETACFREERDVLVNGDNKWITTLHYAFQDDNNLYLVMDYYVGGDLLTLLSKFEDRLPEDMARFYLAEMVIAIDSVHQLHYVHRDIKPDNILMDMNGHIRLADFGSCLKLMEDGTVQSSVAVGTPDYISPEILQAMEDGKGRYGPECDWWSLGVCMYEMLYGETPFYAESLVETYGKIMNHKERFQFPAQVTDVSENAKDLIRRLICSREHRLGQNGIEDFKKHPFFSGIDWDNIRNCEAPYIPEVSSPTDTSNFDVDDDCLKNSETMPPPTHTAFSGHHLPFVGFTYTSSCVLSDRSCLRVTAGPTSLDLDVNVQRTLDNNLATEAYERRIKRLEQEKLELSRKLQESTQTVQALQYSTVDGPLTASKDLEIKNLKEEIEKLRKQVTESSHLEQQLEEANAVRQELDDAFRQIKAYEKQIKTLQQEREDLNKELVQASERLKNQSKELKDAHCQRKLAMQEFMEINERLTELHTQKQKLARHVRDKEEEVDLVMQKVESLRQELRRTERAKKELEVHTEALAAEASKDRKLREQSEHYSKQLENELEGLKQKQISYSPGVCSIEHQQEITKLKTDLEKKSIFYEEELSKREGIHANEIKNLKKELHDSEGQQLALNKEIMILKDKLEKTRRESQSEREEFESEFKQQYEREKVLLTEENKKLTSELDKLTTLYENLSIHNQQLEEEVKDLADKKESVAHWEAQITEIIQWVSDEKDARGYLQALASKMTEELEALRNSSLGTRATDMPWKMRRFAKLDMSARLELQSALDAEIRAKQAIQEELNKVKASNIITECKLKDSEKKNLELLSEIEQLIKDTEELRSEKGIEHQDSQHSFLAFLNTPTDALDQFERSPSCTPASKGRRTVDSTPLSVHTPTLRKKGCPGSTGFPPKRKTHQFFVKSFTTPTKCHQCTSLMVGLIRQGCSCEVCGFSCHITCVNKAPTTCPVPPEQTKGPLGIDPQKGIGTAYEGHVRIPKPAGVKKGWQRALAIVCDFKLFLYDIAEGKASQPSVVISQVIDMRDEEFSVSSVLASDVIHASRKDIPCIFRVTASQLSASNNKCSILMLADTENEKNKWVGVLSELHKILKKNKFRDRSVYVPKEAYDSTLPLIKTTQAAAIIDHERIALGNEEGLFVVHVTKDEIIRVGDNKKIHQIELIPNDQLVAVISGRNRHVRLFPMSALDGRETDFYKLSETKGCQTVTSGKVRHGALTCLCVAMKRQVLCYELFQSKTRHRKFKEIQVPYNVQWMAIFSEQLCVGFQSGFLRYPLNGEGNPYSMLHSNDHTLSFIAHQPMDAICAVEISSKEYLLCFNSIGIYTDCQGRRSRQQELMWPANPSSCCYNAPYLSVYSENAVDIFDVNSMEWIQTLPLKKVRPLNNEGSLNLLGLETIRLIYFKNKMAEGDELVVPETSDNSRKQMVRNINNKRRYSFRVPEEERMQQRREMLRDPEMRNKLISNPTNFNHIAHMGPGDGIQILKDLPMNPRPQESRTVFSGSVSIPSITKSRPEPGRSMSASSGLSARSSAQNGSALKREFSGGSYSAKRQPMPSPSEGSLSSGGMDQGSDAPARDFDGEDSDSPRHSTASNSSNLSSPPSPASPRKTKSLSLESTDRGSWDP

For the compound `CC(=O)O/N=C1\C(=C2\C(=O)Nc3cc(Br)ccc32)Nc2ccccc21`, the residual activity amounted to 96% in [1]; 76% in assay [2]; 83% in assay [3]; 105% in assay [4]; 90% in [5]; 71% in [6]. Further, the residual activity in assay [7] was 55%; in assay [8], 16%; in assay [9] it was 93%; in assay [10], 101%; in assay [11], 96%; in [12] it was 91%. Also, the residual activity in assay [13] is 99%; in assay [14] it was 85%; in assay [15] it was 100%; in assay [16] it was 74%; in [17] it was 96%; in assay [18] it was 102%. Moreover, the values for the residual activity in assay [19] and in assay [20] were 50% and 23%, respectively.

Consider `O=C1NC(=O)c2cc(Nc3ccc(F)cc3)c(Nc3ccc(F)cc3)cc21`, for which the residual activity in assay [1] was found to be 72%; in [2] it was 58%; in [3] it was 98%; in assay [4], 97%; in assay [5] it was 55%; in assay [6], 70%. The residual activity in assay [7] worked out at 86%; in assay [8] it was 75%; in assay [9], 100%; in assay [10], 111%; in assay [11], 79%; in assay [12], 64%. The residual activity is 128% in assay [13]; 93% in assay [14]; 97% in [15]; 91% in assay [16]; 106% in [17]; 84% in assay [18]. Moreover, the results for the residual activity in assay [19] and in [20] were 92% and 100%, respectively.

For the compound `O=C(Nc1cccc(Nc2nccc(Nc3cccc(C(F)(F)F)c3)n2)c1)C1CC1`, the residual activity in assay [1] worked out at 76%; in assay [2], 51%; in assay [3], 85%; in [4] it was 87%; in assay [5], 54%; in assay [6] it was 66%. Moreover, the residual activity in [7] came to 82%; in assay [8], 29%; in [9] it was 117%; in [10], 130%; in assay [11], 103%; in assay [12] it was 88%. Further, the residual activity in assay [13] turned out to be 114%; in assay [14], 89%; in assay [15] it was 89%; in [16], 89%; in assay [17], 105%; in assay [18], 89%. Also, the values for the residual activity in assay [19] and in assay [20] were 110% and 92%, respectively.

In the case of `Oc1c2ccccc2c2c3c(cccc13)N=N2`, the residual activity stood at 82% in assay [1]; 13% in assay [2]; 58% in assay [3]; 6% in assay [4]; 29% in assay [5]; 3% in assay [6]. Further, the residual activity in [7] is 13%; in assay [8] it was 4%; in assay [9], 115%; in assay [10] it was 116%; in assay [11], 90%; in assay [12], 95%. Also, the residual activity is 93% in [13]; 69% in assay [14]; 76% in [15]; 36% in assay [16]; 90% in [17]; 82% in assay [18]. The residual activity in [19] worked out at 52%; in assay [20], 21%.

As to `COc1cc2ncnc(Nc3ccc(Oc4ccccc4)cc3)c2cc1OC`, the residual activity is 79% in assay [1]; 83% in [2]; 87% in assay [3]; 81% in assay [4]; 72% in [5]; 91% in assay [6]. The residual activity in assay [7] is 18%; in assay [8], 4%; in assay [9] it was 103%; in [10], 134%; in [11], 99%; in assay [12] it was 114%. The residual activity in assay [13] amounted to 137%; in assay [14] it was 129%; in [15], 89%; in [16] it was 135%; in [17], 105%; in assay [18] it was 81%. The results for the residual activity in assay [19] and in [20] were 99% and 93%, respectively.

As for `CNc1cc2c(Nc3cccc(Br)c3)ncnc2cn1`, the residual activity turned out to be 72% in assay [1]; 79% in [2]; 100% in [3]; 93% in assay [4]; 55% in assay [5]; 49% in [6]. For the same compound, the residual activity in assay [7] worked out at 68%; in assay [8], 53%; in assay [9], 98%; in assay [10] it was 101%; in assay [11], 86%; in assay [12] it was 84%. Besides, the residual activity is 133% in assay [13]; 110% in assay [14]; 104% in assay [15]; 109% in assay [16]; 99% in [17]; 25% in assay [18]. The residual activity in assay [19] is 95%; in assay [20], 102%.

Regarding `O=C1c2ccccc2-[n+]2ccc3c([nH]c4ccccc43)c21`, the residual activity stood at 109% in assay [1]; 92% in [2]; 91% in assay [3]; 97% in assay [4]; 95% in assay [5]; 79% in assay [6]. Further, the residual activity was 91% in assay [7]; 83% in [8]; 100% in assay [9]; 86% in assay [10]; 90% in assay [11]; 85% in assay [12]. The residual activity was found to be 104% in [13]; 110% in assay [14]; 97% in [15]; 90% in assay [16]; 106% in assay [17]; 99% in [18]. Besides, the results for the residual activity in assay [19] and in assay [20] were 108% and 94%, respectively.
